About 2,200 (0.71%) of roughly 310,000 compounds showed an effect of 50% or more. The effect is printed as a negative number. The sample as a whole holds a higher share of strong results than the screen did.
Molecular target: human ether-à-go-go-related gene (hERG) potassium channel (human, UniProt Q12809)
Test: primary screen, population patch clamp on CHO cells stably expressing hERG; higher = less effect of the substance

Chain of human ether-à-go-go-related gene (hERG) potassium channel (Q12809 whole entry, looked up): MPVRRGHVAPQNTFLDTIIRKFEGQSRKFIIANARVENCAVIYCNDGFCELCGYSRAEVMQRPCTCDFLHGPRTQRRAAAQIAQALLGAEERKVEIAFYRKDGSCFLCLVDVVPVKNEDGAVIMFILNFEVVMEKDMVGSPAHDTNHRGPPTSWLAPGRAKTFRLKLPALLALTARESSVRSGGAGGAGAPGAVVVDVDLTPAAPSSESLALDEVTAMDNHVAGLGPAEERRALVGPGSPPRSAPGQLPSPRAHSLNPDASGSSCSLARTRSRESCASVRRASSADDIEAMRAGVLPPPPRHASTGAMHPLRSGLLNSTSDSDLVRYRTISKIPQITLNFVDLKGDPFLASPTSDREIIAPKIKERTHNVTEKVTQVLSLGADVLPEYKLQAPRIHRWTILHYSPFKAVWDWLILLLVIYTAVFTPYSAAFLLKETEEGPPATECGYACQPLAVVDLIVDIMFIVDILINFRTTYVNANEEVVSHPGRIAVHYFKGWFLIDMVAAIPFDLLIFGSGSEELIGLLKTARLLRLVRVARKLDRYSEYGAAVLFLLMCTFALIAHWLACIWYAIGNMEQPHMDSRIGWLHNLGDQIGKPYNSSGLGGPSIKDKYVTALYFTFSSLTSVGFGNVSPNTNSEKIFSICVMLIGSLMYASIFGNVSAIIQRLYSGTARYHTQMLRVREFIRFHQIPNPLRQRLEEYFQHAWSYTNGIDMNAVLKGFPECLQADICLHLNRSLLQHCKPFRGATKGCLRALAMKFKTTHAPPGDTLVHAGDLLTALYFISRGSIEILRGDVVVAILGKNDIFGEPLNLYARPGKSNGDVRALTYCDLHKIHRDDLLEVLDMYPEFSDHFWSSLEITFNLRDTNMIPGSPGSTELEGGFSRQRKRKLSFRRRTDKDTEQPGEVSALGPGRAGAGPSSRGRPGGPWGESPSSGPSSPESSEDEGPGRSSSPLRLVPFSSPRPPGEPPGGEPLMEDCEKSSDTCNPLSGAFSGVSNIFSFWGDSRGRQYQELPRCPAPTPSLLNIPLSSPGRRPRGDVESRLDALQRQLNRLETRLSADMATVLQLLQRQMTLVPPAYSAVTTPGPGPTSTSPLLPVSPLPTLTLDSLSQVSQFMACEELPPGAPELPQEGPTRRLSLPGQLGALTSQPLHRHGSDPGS

Structure (SMILES) | hERG current change (%, negative = inhibition) at 1uM
COc1ccc(C(=O)Nc2nnc(-c3cccs3)s2)cc1 | 18.6%
O=C(O)C(Cc1c[nH]c2ccccc12)NS(=O)(=O)c1ccc(Cl)c(C(F)(F)F)c1 (stereo not drawn) | 7.86%
O=C(CN1CCCC1=O)NC1C2CC3CC(C2)CC1C3 (stereo not drawn) | 9.69%
Cn1c(CN2CCN(C(=O)c3ccccc3)CC2)nc2cc([N+](=O)[O-])ccc21 | -29.6%
COC(=O)c1c(C)[nH]c(C(=O)C(C)OC(=O)C2CC2)c1C (stereo not drawn) | 10%
Cc1cccc(NC(=O)/C(=C\c2cccs2)NC(=O)c2ccccc2)c1 | -65.1%
O=C1NC(=O)C(CCc2ccncc2)(CCc2ccncc2)C(=O)N1CCc1ccc(F)cc1 | -77.1%
COc1ccc(C(=O)NCc2nnc(SCC(=O)NCc3ccco3)o2)cc1OC | 14.2%
CCOC(=O)c1sc2nc(C)nc(NCc3ccc(F)cc3)c2c1C | 17.8%
OCCCNc1ncnc2sc3c(c12)CCN(Cc1ccccc1)C3 | 7.54%
[Cl-].[NH3+]CCCn1c(C(=O)c2ccc(Cl)cc2)c2ccc([N+](=O)[O-])cc2[n+]1[O-] | -47.1%
O=c1nc2n(c3ncccc13)CCC2 | 16.1%
COc1ccccc1NS(=O)(=O)c1ccc(C)c(C(=O)NCC2CCCO2)c1 (stereo not drawn) | -14.5%
CCOc1cc(NC(=S)NCCCN2CCOCC2)c(OCC)cc1NC(=O)c1cccc(F)c1 | -0.782%
OCCC1CN(Cc2cccn2-c2nccs2)CCN1C1CCCCC1 (stereo not drawn) | -4.43%
CCN(CC)CCCN(C(=O)c1ccc(OC)cc1)c1nc(-c2ccc(OC)cc2)cs1 | -15.5%
COc1ccc2[nH]c(=O)c(C(c3nnnn3C3CCCC3)N(C)C3CCCCC3)cc2c1 (stereo not drawn) | -3.8%
Cc1ccc(C(=O)N/C(=C\c2ccccc2)C(=O)NCCN2CCOCC2)cc1 | -38.7%
COC(=O)CSc1nnc(-c2ccoc2C)n1-c1ccc(OC)cc1 | 8.81%
COc1ccc(CCn2c(=N)c(C(=O)NC3CCCC3)cc3c(=O)n4ccccc4nc32)cc1 | -89.2%
c1ccc(CNc2c3ccccc3nc3ccccc23)cc1 | -74.5%

Structure (SMILES) | hERG current change (%, negative = inhibition) at 1uM
COc1ccc(CN2CCN(c3ccccc3F)CC2)cc1O | -51.2%
Cn1cc([N+](=O)[O-])c(C(=O)NC2CCCCCC2)n1 | 15.5%
c1ccn2cc(-c3ccc4c(c3)OCCO4)nc2c1 | 4.22%
Cc1c(Cl)c(C(=O)Nc2nc3ccccc3n2CCN2CCCCC2)nn1C | -61.5%
CCN(CC)CCOC(=O)CCc1cccc2ccccc12.O=C(O)C(=O)O | -3.77%
CN(C)C(=S)Nc1ccc(Br)cc1Cl | 7.39%
Cc1ccccc1Nc1nc(N)nc(CN2CCN(Cc3ccc4c(c3)OCO4)CC2)n1 | -45.4%
O=C(CSc1nc(=O)n2ccccc2n1)N1CCC(Cc2ccccc2)CC1 | -27.4%
O=C(c1cccs1)N(CC1CCCO1)c1nc(-c2ccccc2)cs1 (stereo not drawn) | 11.8%
CCOc1ccccc1CN1C(=O)NC(C)(c2ccccc2)C1=O (stereo not drawn) | -0.418%
O=C1[C@H]2[C@@H](C(=O)N1c1cc(Cl)cc(Cl)c1)[C@]1(C(=O)Nc3ccccc31)N1CCC[C@@H]21 | 4.86%
Cc1[nH]c2ccccc2c1C(=O)CSc1nc2cc(S(=O)(=O)N3CCCCC3)ccc2o1 | 9.62%
CN(C/C=C/c1ccccc1)Cc1cccc2ccccc12.Cl | 5.76%
O=C(NCCO)/C(=C\c1cccc([N+](=O)[O-])c1)NC(=O)c1ccco1 | 8.45%
Cc1ccc(OCCN(C)C(=O)c2cc(COc3ccc(F)cc3F)on2)cc1 | -0.323%
CCC(=O)c1ccc(OCC(O)Cn2nc(C)c(C(C)=O)c2C)cc1 (stereo not drawn) | 4.75%
CCCC(=O)OC(C(=O)Nc1cc(C(F)(F)F)ccc1Cl)c1ccccc1 (stereo not drawn) | 5.1%
COc1cc(CN2CCC(n3nccc3NC(=O)c3ccccc3OC)CC2)ccc1F | -77.6%
COc1ccc(OCC(O)Cn2c(=N)n(Cc3ccccc3)c3ccccc32)cc1.Cl (stereo not drawn) | -76.6%
CCCC(=O)Nc1c2c(nn1-c1cccc(C)c1C)CS(=O)(=O)C2 | 4.62%
CC1C(=O)CC(c2ccccc2)NC1c1ccccc1 (stereo not drawn) | 3.38%

Structure (SMILES) | hERG current change (%, negative = inhibition) at 1uM
C/C(=N\NC(=O)CN1CCN(Cc2ccccc2)CC1)c1ccncc1 | -3.1%
CCC(CC)NC(=O)Nc1ccccc1C | 11.5%
CN(C)c1ccc(CNS(=O)(=O)c2csc(C(N)=O)c2)cc1 | 13%
COc1ccc(CCN(C)C2CCCN(S(=O)(=O)c3ccc(C)cc3)C2)cc1OC (stereo not drawn) | -82.1%
OC1(c2ccccc2)c2ccccc2-c2ncccc21 (stereo not drawn) | 5.63%
COc1ccc(C(CCN)c2ccc3c(c2)OCO3)cc1 (stereo not drawn) | 13.6%
Cc1ccc(C(=O)N/C(=C/c2ccc(C(C)C)cc2)C(=O)NCCCN2CCOCC2)cc1 | -22%
Cc1cc(C)c(CN2CCN(Cc3ccc(C)o3)C(CCO)C2)c(-n2cccn2)c1 (stereo not drawn) | -70.9%
CCCCCn1c(N2CCC(Cc3ccccc3)CC2)nc2c1c(=O)[nH]c(=O)n2C | 11.2%
NC(=O)CCCn1c(C(=O)c2ccc(Cl)cc2)c2ccc(C(F)(F)F)cc2[n+]1[O-] | -80.1%
COc1ccc(OCC(O)CN(C)C(=O)/C=C/c2cccc([N+](=O)[O-])c2)cc1 (stereo not drawn) | -56.7%
Cn1cnnc1SCC(=O)OCN1C(=O)c2ccccc2C1=O | 7.64%
COCCNC(=O)CSc1nc2sccc2c(=O)n1-c1ccccc1 | 16.6%
N=c1c(C(=O)NCc2ccc(F)cc2)cc2c(=O)n3ccccc3nc2n1Cc1cccnc1 | -80.3%
S=c1[nH]ncn1/N=C/c1ccccc1 | 14.4%
O=C(CN1CCN(C(=O)c2c(F)cccc2F)CC1)Nc1ccccc1C(F)(F)F | 3.09%
CN(C)C/C=C(/c1ccc(Br)cc1)c1cccnc1.Cl | -60.8%
COc1cc2c(cc1OC)CN(CC(=O)Nc1ccc(Cl)cc1Cl)CC2 | 2.03%
Cc1cc(=O)c(C(=O)O)nn1-c1cccc(C(F)(F)F)c1 | -78.9%
O=C(N/C(=C\c1ccccc1)C(=O)N1CCCCC1)c1ccc(Br)o1 | -0.538%
C=C(C)C1CC=C(C)/C(=N/NC(=O)CCC(=O)Nc2ccccc2Cl)C1 (stereo not drawn) | 6.51%

Structure (SMILES) | hERG current change (%, negative = inhibition) at 1uM
COc1cc2ncc(C(=O)c3ccccc3)c(N3CCN(Cc4ccccc4)CC3)c2cc1OC | 8.52%
O=C(NCCN1CCOCC1)c1ccc(CS(=O)(=O)c2ccc(Br)cc2)o1 | -0.189%
CN1CCN(CC(O)COc2ccc(OCC(O)CN3CCN(C)CC3)cc2)CC1 (stereo not drawn) | 10.2%
CSc1cccc(NS(=O)(=O)c2ccc(F)cc2)c1 | 7.73%
CCN(CC(=O)Nc1c(C(=O)OC)[nH]c2ccccc12)c1ccc2c(c1)OCO2 | 12.1%
Nc1nc(CN2CCN(c3ccccc3F)CC2)nc(Nc2ccccc2)n1 | 0.21%
COc1ccc(N2CCc3c(C)nc4c(OC)cc(OC)cc4c32)c(OC)c1 | -47.6%
COc1ccc(C(=O)N/N=C/c2cc(Br)ccc2O)cc1OC | 14.7%
COc1cccc(N2CCc3c(C)nc4ccc(Cl)cc4c32)c1 | -48.5%
Cc1ccc(C(=O)Oc2cc(C)n(C)c(=O)c2)cc1 | 5.86%
CCOC(=O)N1CCN(C(=O)c2ccc([N+](=O)[O-])cc2Cl)CC1 | 6.8%
Cc1c(C(=O)N2CCN(CCc3ccccn3)CC2)oc2ccc(Cl)cc12 | -84.6%
CC(=O)Nc1cccc(NC(=O)CSc2nccn2Cc2ccccc2)c1 | 14.4%
O=C(OCc1nnc(-c2ccc([N+](=O)[O-])cc2)o1)C1CC(=O)N(CCc2ccccc2)C1 (stereo not drawn) | -17.8%
COc1ccc(N2C(=O)CC(NC34CC5CC(CC(C5)C3)C4)C2=O)c(OC)c1 (stereo not drawn) | 8.85%
N#CCCn1cc(C(=O)Nc2ccc(F)cc2)c(-c2ccc([N+](=O)[O-])cc2)n1 | 6.48%
Cc1ccc(CN=C(N)Nc2nc(C)cc(C)n2)cc1.Cl | -19.5%
CCN(CC)S(=O)(=O)c1cccc(-c2nnc(SCCOc3ccccc3)o2)c1 | 12.4%
COC(=O)Cc1ccc(NC(=S)N2CCN(C(=O)C3CCCO3)CC2)cc1 (stereo not drawn) | 5.7%
CCOC(=O)C1(CCc2ccccc2)CCN(Cc2ccco2)CC1 | -42.7%
COc1ccccc1NS(=O)(=O)c1cccc(C(=O)NCC(c2ccc(F)cc2)N2CCOCC2)c1 (stereo not drawn) | -2.64%

Reference: PMC4336329 (PLoS ONE, 2015)
